According to PubChem BioAssay (NCATS):
Results filed as inconclusive are left out. Unless noted, calls follow the shape of the full dose curve.

What was measured:
[1] = Cell Viability - BJ (AID 421); settings: BJ fibroblast viability, qHTS;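 also: cells exposed to compound for 40 hours at 37 °C before readout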
Outline: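 Cytotoxicity as drop in intracellular ATP (CellTiter-Glo, 20 min RT) after 40 hr compound exposure of BJ fibroblasts at 37 °C. Titrations scaled between DMSO and 100 uM tamoxifen, Hill-fitted for AC50.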

[2] = Cell Viability - Jurkat (AID 426;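 active = dose-dependent loss of cell ATP signal giving a full or clear fitted curve, ranked by lower potency value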;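 also: cells exposed to compound for 40 hours at 37 °C before ATP read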); settings: qHTS
Description: NIH Chemical Genomics Center [NCGC]
NIH Molecular Libraries Screening Centers Network [MLSCN]
National Institutes of Environmental Health Sciences [NIEHS]
National Toxicology Program [NTP]
We have developed a 1536-well cell-based assay for quantitative high throughput screening (qHTS) against a number of cell lines to determine in vitro cytotoxicity of small molecules. This particular assay uses the Jurkat cell line (Clone E6-1) which is derived from the human T cell leukemia.
NCGC Assay Protocol Summary:
The CellTiter-Glo luminescent cell viability assay (Promega) is a homogeneous method to measure the number of viable cells in culture. The end point readout of this assay is based on quantitation of intracellular ATP, an indicator of metabolic activity, using the luciferase reaction. […]
Using the CellTiter-Glo luminescent cell viability assay, the amount of cellular ATP was measured in the Jurkat cell line with complete culture medium following compound treatment for 40 hours. […] Library compounds were measured for their ability to cause acute toxicity in the cell line, as reflected by a decrease in intracellular ATP levels, in a concentration-dependent manner. […] AC50 values were determined from concentration-response data modeled with the standard Hill equation. […]
7. Detection; Luminescence; Viewlux plate reader […]

[3] = Cell Viability - Hek293 (AID 427;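 active = compounds whose dose-response curve shows a full or clear partial loss of cell viability, called from curve shape rather than a numeric limit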;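 also: cells exposed to compound for 40 hours at 37 °C before reading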); settings: qHTS
Outline: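 Luminescent ATP content (CellTiter-Glo, 20 min at room temperature) was measured after a 40 hr, 37 °C compound exposure of HEK293 cells. AC50 values came from Hill-equation fits of qHTS concentration-response data normalized to DMSO and 100 uM tamoxifen.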

[4] = Cell Viability - HepG2 (AID 433); settings: qHTS;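 also: potency for ATP loss meaning cytotoxicity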
Outline: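 Cytotoxicity is scored as loss of intracellular ATP in HepG2 cells exposed to compounds for 40 h. Concentration-response curves, normalized to DMSO and 100 uM tamoxifen, give AC50 values.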

[5] = Cell Viability - MRC5 (AID 434); settings: MRC5 lung fibroblast viability, qHTS;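 also: cells exposed to compound for 40 hours at 37 °C; potency reflects cytotoxicity seen as loss of intracellular ATP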
Outline: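 Decrease in intracellular ATP, quantified by luciferase light output, reflects compound toxicity toward MRC5 cells exposed for 40 hr in complete culture medium. Concentration-response curves, scaled between DMSO and 100 uM tamoxifen, gave AC50 values.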

[6] = Cell Viability - SK-N-SH (AID 435); settings: SK-N-SH neuroblastoma cell viability qHTS;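 also: compound exposure lasted 40 h at 37 °C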
Outline: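 Cells seeded at 1500 per well and incubated 5 hr at 37 °C. Compound added, then 40 hr at 37 °C. CellTiter-Glo added, 20 min at room temperature, luminescence read.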

Measured: Potency
Potency is read from the fitted curve at half-maximal effect.

C[C@@H]1C[C@H]2[C@@H]3CCC4=CC(=O)C=C[C@]4(C)[C@@]3(F)[C@@H](O)C[C@]2(C)[C@@]1(O)C(=O)CO
inactive: [1] > 92 µM | [2] > 92 µM | [3] > 92 µM | [4] > 92 µM | [5] > 92 µM | [6] > 92 µM
